According to PubChem BioAssay (EPA / NIEHS):
Results filed as inconclusive are left out. The source made the active and inactive calls. Rule for the calls: active = hit-call score of the fitted dose curve at least 0.9, where 1 is the maximum; inconclusive = response in the unintended direction; inactive = score below 0.9.

Target: Retinoic acid receptor RXR-alpha (Homo sapiens) (UniProt P19793)
Experiment: ATG_RXRa_TRANS: Attagene TRANS-FACTORIAL HepG2 Assay for human Retinoid X Receptor alpha (RXRa) (AID 2283012)
Procedure, shortened: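 HepG2 cells transiently transfected with GAL4-UAS reporter units and chimeric RXRa-Gal4 protein, treated 24 h. Reporter mRNA measured by RT-PCR, fluorescent labelling, HpaI digestion and capillary electrophoresis. Induction fitted against DMSO.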

Chain of Retinoic acid receptor RXR-alpha (Homo sapiens) (P19793 whole entry, looked up): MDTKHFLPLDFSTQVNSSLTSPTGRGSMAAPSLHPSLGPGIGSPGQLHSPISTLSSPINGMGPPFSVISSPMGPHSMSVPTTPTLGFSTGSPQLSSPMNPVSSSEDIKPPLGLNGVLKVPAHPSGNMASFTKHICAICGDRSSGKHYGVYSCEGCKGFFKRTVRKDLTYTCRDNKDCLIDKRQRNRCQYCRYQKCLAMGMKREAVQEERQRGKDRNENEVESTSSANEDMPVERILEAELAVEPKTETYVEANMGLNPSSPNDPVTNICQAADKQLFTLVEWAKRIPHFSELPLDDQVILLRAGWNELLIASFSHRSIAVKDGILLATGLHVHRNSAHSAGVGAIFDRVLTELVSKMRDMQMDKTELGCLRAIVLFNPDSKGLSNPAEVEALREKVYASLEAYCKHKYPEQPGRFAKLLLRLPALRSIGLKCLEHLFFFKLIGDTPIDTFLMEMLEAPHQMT

outcome, inactive:
NC(=O)c1nc(-c2cccc(-c3cc(F)ccc3OCC(F)(F)C(F)(F)F)c2)n[nH]1
O=C(Nc1ccc(Cl)cc1)Nc1ccc(Cl)c(Cl)c1
CCCCCCCCCCCC[N+](C)(C)C
CC[C@H](NC(=O)c1cc(F)ccc1NS(=O)(=O)c1cccc2cccnc12)c1ccccc1
O=C=NCCCCCCN=C=O
CN(C)C(=O)C1(N2CCCCC2)CCN(CC[C@@]2(c3ccc(Cl)c(Cl)c3)CN(C(=O)c3ccccc3)CCO2)CC1
CCCCOC(=O)CC(CC(=O)OCCCC)(OC(C)=O)C(=O)OCCCC
Clc1ccccc1C(c1ccccc1)(c1ccccc1)n1ccnc1
Cc1cn([C@H]2C[C@H](N=[N+]=[N-])[C@@H](CO)O2)c(=O)[nH]c1=O
Oc1ccc2ccccc2c1
COc1ccc2cc(S(=O)(=O)N[C@H](CC(=O)N[C@H](Cc3ccc(CN4[C@H](C)CCC[C@@H]4C)cc3)C(=O)N(C)C(C)C)c3ccc4c(c3)OCO4)ccc2c1
CCCCCCCCCC(=O)O
CC(C)(C)c1csc(-c2cc3cc(OCc4ccccc4CC(=O)O)ccc3o2)n1
CC(C)(C)c1cc(/C=C2\SC(N)=NC2=O)cc(C(C)(C)C)c1O
CN(C)c1ccc(C(=C2C=CC(=[N+](C)C)C=C2)c2ccc(N(C)C)cc2)cc1
c1ccc2n[nH]nc2c1
CCCCCCCCOC(=O)c1cc(O)c(O)c(O)c1
CC(C)(c1cc(Br)c(O)c(Br)c1)c1cc(Br)c(O)c(Br)c1
